Pf Dd2 inh = qHTS Primary assay for Inhibitors of Plasmodium falciparum Dd2 growth in vitro | 120,000 tested, 4.3% active | Potency, µM (highest dose often 28.9 µM), for the others: at the top dose activity, negative = inhibition, actives largely listed as inhibitors | P. falciparum Dd2 growth, SYBR Green, 72 h; active = well fitted inhibition curve with a large enough effect;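 also: plate controls were DMSO vehicle for no effect and reference drug for full effect; nearly all actives have a fitted effect of over 65% in size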
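Infected erythrocytes (Dd2, 0.3% parasitemia, 2.5% hematocrit final) are added to compound in RPMI-1640/Albumax II medium, grown 72 h at 37C in low oxygen, then lysed with saponin/Triton-X containing SYBR Green and read by fluorescence.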
Numbers without * were called inactive; i = inactive; [ ] = remark or other dose. This is one part of a sample in which hits are shown more often than they occur. Potency is read from the fitted curve at half-maximal effect.

SMILES	Pf Dd2 inh
COc1ccc(-c2cc(N3CCC(NC(=O)COc4ccc(F)cc4)CC3)n[nH]2)cc1	-10.2%
COc1ccc(C(=O)NCc2ccnc3[nH]ccc23)cc1	-8.4%[44.1 µM]
Cc1ccc(Cl)cc1NC(=O)c1nnn(Cc2ccccc2)c1N	1.12µM*
Cc1noc([C@@H](C)NS(=O)(=O)c2ccccc2)c1C(=O)O	29.7%[44.1 µM]
COc1ccccc1-c1noc(-c2nnn3c2COC(c2ccc(F)cc2)C3)n1 (centres undefined)	i
Cc1ccc(S(=O)(=O)c2nnn3c2nc(NC(C)c2ccccc2)c2sccc23)cc1 (centres undefined)	10µM*
COc1ccc(CCNC(=O)c2ccc(Nc3nc4ccccc4n4nnnc34)cc2)cc1OC	8.91µM*
Cc1cc(C)cc(NC(=O)Cn2nnc(C(=O)NCc3ccco3)c2N)c1	11.8%
Cc1ccsc1C(=O)NC1CCc2nnc(C3CC3)n2CC1 (centres undefined)	25.6%
C#CC(C)(CC)NC(=O)c1cnn2c(C(F)F)cc(-c3ccccc3OC)nc12 (centres undefined)	-14.8%
COc1cccc(NC(=O)c2cnc(-c3ccc(C)cc3)nc2-c2ccncc2)c1	-23.3%
CCCN1CCN(CCCNC(=O)c2cc3c(s2)-c2ccccc2OC3)CC1	i
CCc1cccc(-n2c(=O)c3cccnc3n2CC(=O)Nc2ccc(F)c(C)c2)c1	1.26µM*
Cc1cn2nc(C(=O)Nc3ccccc3F)cc2c(N(C)Cc2ccccc2)n1	7.94µM*
COc1cccc(CN(C)C(C)c2cccs2)c1 (centres undefined)	i
CCn1cc2nc(SCc3ccccc3)n(Cc3ccc(C)cc3)c(=O)c2n1	0.7%
CSCc1nc(-c2ccncc2)nn1Cc1ccc2c(c1)OCO2	-29.3%
c1cc(-c2cc(-c3ccc(N4CCOCC4)nc3)cn3cncc23)ccn1	i
CCOC(=O)c1c(C)oc2nc(C)nc(NCc3ccc(Cl)cc3)c12	i[5.79 µM]
COc1ccc(Cl)cc1NC(=O)c1cc2nc(-c3ccc4c(c3)OCO4)cc(C(F)(F)F)n2n1	45.1%
COC(=O)C1=CN(CC(=O)NCCCc2ccccc2)S(=O)(=O)N=C1C	-2.7%
CCOc1ccc(CCNC(=O)c2ccc3c(c2)N(Cc2ccccc2)C(=O)c2ccccc2S3=O)cc1OCC (centres undefined)	i
CCC1CCCCN1CCNC(=O)c1cc2c(s1)CN(C1CCCC1)C2 (centres undefined)	6.31µM*
COC(=O)c1ccc2nc(C[C@@H]3C[C@@H](C(C)C)[C@H](CNCc4ccc(NC(C)=O)cc4)C=C3C)[nH]c2c1	-6.5%
CCn1c(=N)n(CC(O)COc2ccccc2)c2ccccc21 (centres undefined)	7.08µM*
SMILES	Pf Dd2 inh
O=C([C@@H]1C[C@H](F)CN1S(=O)(=O)c1ccc(F)cc1)N1CCOCC1	41.7%
O=S(=O)(c1cnc[nH]1)N1CCC(c2nc(CCOCC3CCOCC3)no2)C1 (centres undefined)	-3.9%
C[C@@H](NC(=O)C[C@@H]1c2nc(-c3cccnc3)sc2C[C@@H]2[C@](C)(CO)[C@H](O)CC[C@]21C)c1ccccc1	-23.6%
O=C(NC1CCCCC1)c1ccc(CSc2nc3cccnc3n2Cc2ccc(F)cc2)cc1	20.4%[5.79 µM]
C#C[C@H]1CN2CC[C@H]1C[C@@H]2CNC(=O)COCC(=O)O	9.1%[44.1 µM]
CCCCN(C)C(=O)c1ccc2c(c1)N(Cc1cccc(F)c1)C(=O)c1ccccc1S2	i
Cn1ncc(N2CCCC(CC(=O)Nc3cccc(Cl)c3)C2)cc1=O (centres undefined)	i
Nc1c(C(=O)NCc2ccc(Cl)cc2Cl)nnn1Cc1ccc(Br)cc1	i
CC(C)C(=O)N1Cc2ccccc2CC2(CCCN(CC3CCCCC3)C2)C1 (centres undefined)	0.251µM*
Cc1ccccc1NC(=O)C1CCN(S(=O)(=O)c2cccc3nonc23)CC1	i
COc1ccc2c(c1)c(=O)c(C(=O)c1ccc(Cl)cc1)cn2CC(=O)Nc1ccc2c(c1)OCCO2	11.2µM*
COc1ccc(-c2nc(-c3c(C)noc3C)cc3c2cc(-c2ccccc2)n3C)cn1	-26.5%[44.1 µM]
CCCC1=Nc2cc(C(=O)N3CCC(C)CC3)ccc2Sc2ccc(C)cc21	-22.8%
O=C(NCc1nnc2cc(-c3nc(C4CC4)no3)ccn12)C1CC1	-24.2%
Cc1[nH]c2ccccc2c1SCCNC(=O)c1ccccc1F	-7.5%
Cc1cccc(NC(=O)c2ccc3c(c2)N(C)C2CCCCCN2C3=O)c1 (centres undefined)	i
CCC(O)C(=O)N1CCc2[nH]nc(C(c3ccccc3)c3ccccc3)c2C1 (centres undefined)	-16.9%
CC(C)CCNC(=O)CSc1nc2ccsc2c(=O)n1Cc1ccccc1Cl	i
CCOc1ccc2c(c1)c(=O)c(S(=O)(=O)c1ccc(F)cc1)cn2CC(=O)Nc1ccccc1C	i
COc1ccc(OCc2nc3c4c(-c5ccccc5)c(-c5ccccc5)oc4ncn3n2)cc1	-13.8%

Screening results deposited in PubChem by National Center for Advancing Translational Sciences (NCATS).
